High-throughput results as filed in PubChem.
Tau FP inhib: qHTS for Inhibitors of Tau Fibril Formation, Fluorescence Polarization | Microtubule-associated protein tau (Homo sapiens), P10636 | K18 P301L tau heparin fibrillization, Alexa594 FP, 6 h | Potency, µM (doses to about 57.7 µM), most hits filed as inhibitors | 280,000 tested, 0.39% active | AID 1468, 2008; also: nearly all actives have a fitted effect of over 55% in size
Target sequence (P10636 561-689 P618L limits assumed): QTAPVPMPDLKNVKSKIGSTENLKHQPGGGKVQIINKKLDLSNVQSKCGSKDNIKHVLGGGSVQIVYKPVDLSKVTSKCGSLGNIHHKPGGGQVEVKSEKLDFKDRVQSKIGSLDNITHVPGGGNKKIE
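FP of Alexa 594-tau after heparin (20 uM) induction. Substrate: human K18 P301L, 15 uM unlabeled, 0.24 uM labeled. Buffer 100 mM sodium acetate pH 7. 6 hr, 37 C.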
TexasRed fluor: Total Fluorescence Counterscreen for Inhibitors of the Interaction of Thyroid Hormone Receptor and Steroid Receptor Coregulator 2; TRb/SRC2 Texas Red total fluorescence interference; Potency, µM (highest dose often 106 µM); 280,000 tested, 0.29% active; active = well fitted curve in either direction with a large enough effect; inconclusive = small, poorly fitted or top-dose-only effect
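Human TRβ ligand-binding domain (0.6 uM) and Texas Red SRC2 peptide (20 nM) in Tris buffer with 1 uM T3 and 5% DMSO were incubated with pinned compound for 5 hr at ambient temperature. Total fluorescence was computed as S + 2P (555/632 nm).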
Tau fibril ThT: qHTS for Inhibitors of Tau Fibril Formation, Thioflavin T Binding | Microtubule-associated protein tau (Homo sapiens), P10636 | recombinant tau K18 P301L, heparin-induced fibrillization, ThT fluorescence | Potency, µM (titrated, usually from 57.4 µM), most hits filed as inhibitors | 270,000 tested, 2.1% active; also: nearly all actives have a fitted effect of over 55% in size
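Using a mix of unlabeled (15 uM) and Alexa 594-labeled (0.24 uM) tau K18 P301L, heparin-triggered fibrillization over 6 hr at 37 C was scored by ThT fluorescence.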
Tau fluor cs: Counterscreen qHTS for Inhibitors of Tau Fibril Formation, Fluorescence Polarization. tau K18 P301L Alexa594 fluorescence, heparin fibrillization. Potency, µM (doses to about 57.7 µM). 280,000 tested, 0.93% active. AID 1463, 2008; also: nearly all actives have a fitted effect of over 55% in size
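Human tau K18 P301L (15 uM unlabeled, 0.24 uM Alexa 594-labeled) in 100 mM sodium acetate pH 7 with 20 uM heparin, 6 hr at 37 C. ThT 30 uM added, 1 hr ambient; Alexa 594 FP and total fluorescence read at 555/632 nm.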
TRb SRC2 PPI: qHTS for Inhibitors of the Interaction of Thyroid Hormone Receptor and Steroid Receptor Coregulator 2; Thyroid hormone receptor beta (Homo sapiens), P10828; TRbeta-SRC2 peptide binding, fluorescence polarization; receptor liganded with 1 µM T3; Potency, µM (doses to about 106 µM), most hits filed as inhibitors; 280,000 tested, 0.065% active; AID 1469, 2008; also: nearly all actives have a fitted effect of over 50% in size
Target sequence (P10828 whole entry, looked up): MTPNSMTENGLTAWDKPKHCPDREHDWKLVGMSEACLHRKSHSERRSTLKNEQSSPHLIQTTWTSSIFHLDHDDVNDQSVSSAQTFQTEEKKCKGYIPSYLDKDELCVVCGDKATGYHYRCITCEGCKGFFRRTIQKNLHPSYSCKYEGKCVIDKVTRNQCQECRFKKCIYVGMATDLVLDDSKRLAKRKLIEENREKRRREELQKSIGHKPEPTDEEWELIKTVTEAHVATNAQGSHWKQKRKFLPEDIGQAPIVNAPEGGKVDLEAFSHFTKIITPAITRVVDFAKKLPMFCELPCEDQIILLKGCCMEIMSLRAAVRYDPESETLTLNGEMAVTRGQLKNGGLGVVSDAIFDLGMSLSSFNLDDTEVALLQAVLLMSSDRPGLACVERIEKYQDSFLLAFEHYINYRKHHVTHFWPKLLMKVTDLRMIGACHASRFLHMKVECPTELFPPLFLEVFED
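Fluorescence polarization of 20 nM Texas Red SRC2 peptide with 0.6 uM human TRb ligand-binding domain, in Tris buffer with 1uM T3 and 5% DMSO. Incubated 5 hr ambient; normalized to unbound and bound controls.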
Numbers stand for hits; n = inactive; u = inconclusive; x = not tested or not shown; [ ] = another dose, or the depositor's remark. Shown are actives, neighbours in structure and some others; about 3.1% of the full set was active somewhere. Unless noted, calls follow the shape of the dose curve; as a rule, active = well fitted curve in the direction sought with a large enough effect; inconclusive = small, poorly fitted or top-dose-only effect, or another doubt; inactive = no such curve, though single readings can be large; an effect the other way counts as inactive or inconclusive.

SMILES	Tau FP inhib	TexasRed fluor	Tau fibril ThT	Tau fluor cs	TRb SRC2 PPI
CCOc1ccc(N=Nc2ccc(N)cc2N)cc1	x	n	x	x	n
Oc1ccc(/C=C\c2cc(O)cc(O)c2)cc1	n	n	14µM	14µM[quencher]	n
Cc1cc(N)ccc1-n1c(C)ccc1C	u	13µM[fluorescent]	14µM	n	7.9µM
CCc1ccc(Nc2cc(C(=O)NCCCN(C)c3ccccc3)c3ccccc3n2)cc1	n	n	n	u	n
NS(=O)(=O)c1ccc(N=Nc2ccc(=O)[nH]c2O)cc1	n	n	16µM	n	n
O=C(c1[nH]c2ccccc2c1Sc1ccc(Cl)cc1)N1CCCCC1	n	n	n	n	n
Oc1ccc(/C=N/Nc2ccccc2)cc1	n	n	u	u	n
COc1ccc(Nc2cc(C(=O)NC3CCC(C)CC3)c3ccccc3n2)cc1OC (stereo unspecified)	n	n	n	u	n
N#Cc1c(N)nc2c(c1-c1ccc(Br)s1)CCCC2	n	n	n	n	n
OCc1ccccc1N=c1ssnc1Cl	u	n	35µM	u	n
Nc1cc2nc3ccccc3oc-2cc1=O	11µM	n	7.1µM	u	n
CC/C=C\C/C=C\C/C=C\C/C=C\C/C=C\CCCCCC(=O)O	n	n	n	n	n
COc1cc2oc(=O)cc(-c3ccc(-c4ccc(O)cc4)cc3)c2c(OC)c1OC	u	n	u	10µM[quencher]	n
COc1cc(/C=C2\C(C)=C(C#N)c3nc(N)c(C#N)c(C)c32)ccc1OCC(=O)O	u	u	14.1µM	u	n
COc1ccc(-c2ccc(C3C4C=CCC(C)C4C(=O)N3Cc3ccccc3)c(F)c2)cc1C (stereo unspecified)	x	n	x	x	n
CC(=O)c1ccc(Nc2ccc3cc(S(=O)(=O)N4CCCC4)ccc3n2)cc1	22µM	n	n	11µM[quencher]	n
Cc1n[nH]c(=O)nc1Nc1ccc(O)cc1	n	n	n	n	n
Cc1ccc2c(c1)c1c3n2CCN(C(=O)c2cccc(C(F)(F)F)c2)C3CCC1 (stereo unspecified)	n	n	n	n	n
O=C(C1=C(O)C(=O)N(c2ncccn2)C1c1ccc(Cl)cc1)c1ccco1 (stereo unspecified)	n	x	n	n	x
CCOC(=O)Cc1c(C)nc2c(-c3ccc(Cl)cc3)c(C(F)(F)F)nn2c1C	n	n	n	n	n
O=C(CSc1nccn1-c1ncc(C(F)(F)F)cc1Cl)c1ccc(Br)cc1	u	n	14.1µM	n	n
Cc1ccc2nc3c(c(Nc4ccc(C)c(C)c4)c2c1)CCC3	n	n	n	n	n
NC(=O)CC(NC(=O)Cc1cccc2ccccc12)c1ccc(N2CCc3ccccc3C2)c([N+](=O)[O-])c1 (stereo unspecified)	n	n	11.2µM	u	n
CC1CCN(c2ccc(NC(=O)Cc3ccccc3)cc2)CC1	n	n	n	n	n
O=C(O)c1cccc(NC(=O)c2cccc(S(=O)(=O)Nc3cccc(F)c3)c2)c1	n	0.32µM[quencher]	n	n	u
SMILES	Tau FP inhib	TexasRed fluor	Tau fibril ThT	Tau fluor cs	TRb SRC2 PPI
CCOC(=O)C1=C(C)n2c(s/c(=C3\C(=O)Nc4ccccc43)c2=O)=NC1c1ccc(OC)cc1 (stereo unspecified)	u	n	16µM	u	n
O=C(CCOc1ccccc1)N(Cc1cccnc1)c1nc2ccc(F)cc2s1	n	n	n	n	n
NC(=O)c1ccc(N2CCN(c3ncc(C(F)(F)F)cc3Cl)CC2)cc1	n	n	u	n	n
Cc1[nH]c2c(C)cccc2c1CCNC(=O)c1ccc2c(c1[N+](=O)[O-])C(=O)c1ccccc1C2=O	n	n	u	7.9µM[quencher]	n
COC(=O)C1=C(C(=O)OC)SC(=C2C(=S)C(C)(C)N(C(=O)C3CC3)c3ccccc32)S1	u	n	2.5µM	u	n
COc1cccc(Nc2nc(-c3sc(NC(=O)c4ccco4)nc3C)cs2)c1	u	n	10µM	u	n
COC(=O)C1=C(C)NC(=O)/C1=C\c1cc(C)n(-c2ccccc2)c1C	n	n	13µM	u	n
CCCNC(=O)Cn1c(=O)n(CC2CCC(C(=O)NC)CC2)c(=O)c2sccc21 (stereo unspecified)	n	n	n	n	n
COc1ccc(-c2nc(-c3ccccc3)c(-c3ccc(O)cc3)[nH]2)cc1	u	n	u	14µM[quencher]	n
COc1ccccc1OCC(=O)OC/C(O)=C(\C#N)c1nc2ccccc2[nH]1	n	2.51µM[quencher]	n	n	u
CC(C)CCOc1ccc(Cn2c(=O)sc3ccccc32)cc1	n	n	n	n	n
C=C(C)C(=O)c1cccs1	n	n	n	n	n
Fc1cnc(N/N=C/c2ccc(-c3ccc(Br)cc3)o2)nc1N1CCOCC1	n	n	10µM	12.6µM[quencher]	n
O=C(/C(N=Nc1cccc([N+](=O)[O-])c1)=C(/O)c1ccc(Br)cc1)C(F)(F)F	n	n	25µM	16µM[quencher]	n
CCCN(C(=O)c1ccc2c(=O)n3c(nc2c1)CCCCC3)c1cccc(Cl)c1	n	n	n	n	n
C=CCc1cccc(CNc2nc3ccccc3n2CCC)c1O	n	n	n	14µM[quencher]	n
CCOc1ccc(NS(=O)(=O)c2ccc3[nH]cc(C(=O)NC(C)CC)c(=O)c3c2)cc1 (stereo unspecified)	n	n	n	n	n
COc1ccc(NC(=O)CN(C)S(=O)(=O)c2ccc3[nH]c4c(c3c2)CCCC4)cc1Cl	n	n	n	14.1µM[quencher]	n
COC(=O)C1=C(C(=O)OC)C(c2cc(Br)ccc2O)c2sc(=O)[nH]c2S1 (stereo unspecified)	n	n	28µM	u	n
Cc1ccc(NC(=O)Cn2c(=O)n(Cc3ccc4c(c3)OCO4)c(=O)c3ccc(C(=O)NC4CCCCC4)cc32)c(C)c1	u	n	n	n	n
COC(=O)C1=C(C(=O)OC)SC(=C2C(=S)C(C)(C)N(C(=O)C(C)C)c3ccccc32)S1	u	n	1µM	u	n
CCc1nnc(SCc2cccc(Cl)c2)c2cc3sccc3n12	n	25µM[quencher]	u	n	n
CN(C)c1ccc(/C=N/N2CCN(c3ccccn3)CC2)cc1	n	n	1.8µM	n	n
CCn1c(CSc2nnc(-c3ccncc3)n2C)nc2cc(C(=O)O)ccc21	n	45µM[fluorescent]	n	n	40µM
CCN1C=C(Cc2ccc(F)cc2)C2=C(C1)C(c1ccc(F)cc1)C(C#N)=C(N)O2 (stereo unspecified)	n	n	u	n	n
CCCCCCCCCCCCCCOc1ccc(C(=O)O)o1	x	n	x	x	n
O=C(Nc1ccc(Cl)c(Cl)c1)Nc1ccccc1O	n	n	u	12.6µM[quencher]	n
COc1ccc(-c2cnnc(N/N=C/c3ccc(O)cc3)n2)cc1	n	n	u	u	n
Clc1cccc(Nc2nc(-c3ccncc3)nc3ccccc23)c1	n	n	n	n	n
